Source: the supplement of paper PMC4466140

B1: unnamed (peptide)
chain: ATNVPVAPPPPPASL

biological target: AgAbp1; experiment: SPOT peptide array binding signal intensity (averaged, normalized) (arbitrary units (background-subtracted, floor 0; scale differs between SH3 domains)); higher = stronger binding of the SH3 domain to the peptide
How it was run: (§1)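 Binding signal refers to normalized, background-subtracted spot intensity averaged over replicates, expressed in arbitrary units that differ between domains. GST-fused SH3 domains from four yeast species were incubated at 10 μg/ml overnight at 4°C on cellulose membranes of synthetic 15-mer peptides with cysteines replaced by serines. Bound protein was detected with anti-GST antibody, an HRP anti-mouse secondary and luminol, and quantified with Genespotter.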

Binder	SPOT peptide array binding signal intensity
B1	≤ 0

biological target: AgBbc1; experiment: as above
How it was run: as §1

Binder	SPOT peptide array binding signal intensity
B1	2.75

biological target: AgBem1-D1; experiment: as above
How it was run: as §1

Binder	SPOT peptide array binding signal intensity
B1	≤ 0

biological target: AgBzz1-D1; experiment: as above
How it was run: as §1

Binder	SPOT peptide array binding signal intensity
B1	1

biological target: AgBzz1-D2; experiment: as above
How it was run: as §1

Binder	SPOT peptide array binding signal intensity
B1	≤ 0

biological target: AgCyk3; experiment: as above
How it was run: as §1

Binder	SPOT peptide array binding signal intensity
B1	2

biological target: AgFus1; experiment: as above
How it was run: as §1

Binder	SPOT peptide array binding signal intensity
B1	≤ 0

biological target: AgHof1; experiment: as above
How it was run: as §1

Binder	SPOT peptide array binding signal intensity
B1	3

biological target: AgHse1; experiment: as above
How it was run: as §1

Binder	SPOT peptide array binding signal intensity
B1	27

biological target: AgLsb1; experiment: as above
How it was run: as §1

Binder	SPOT peptide array binding signal intensity
B1	≤ 0

biological target: AgLsb4; experiment: as above
How it was run: as §1

Binder	SPOT peptide array binding signal intensity
B1	≤ 0

biological target: AgMyo5; experiment: as above
How it was run: as §1

Binder	SPOT peptide array binding signal intensity
B1	468

biological target: AgNbp2; experiment: as above
How it was run: as §1

Binder	SPOT peptide array binding signal intensity
B1	≤ 0

biological target: AgRvs167; experiment: as above
How it was run: as §1

Binder	SPOT peptide array binding signal intensity
B1	≤ 0

biological target: AgSho1; experiment: as above
How it was run: as §1

Binder	SPOT peptide array binding signal intensity
B1	≤ 0

biological target: AgSla1-D1-D2; experiment: as above
How it was run: as §1

Binder	SPOT peptide array binding signal intensity
B1	4.5

biological target: AgSla1-D3; experiment: as above
How it was run: as §1

Binder	SPOT peptide array binding signal intensity
B1	≤ 0

biological target: CaAbp1-D1; experiment: as above
How it was run: as §1

Binder	SPOT peptide array binding signal intensity
B1	≤ 0

biological target: CaAbp1-D2; experiment: as above
How it was run: as §1

Binder	SPOT peptide array binding signal intensity
B1	≤ 0

biological target: CaBbc1; experiment: as above
How it was run: as §1

Binder	SPOT peptide array binding signal intensity
B1	≤ 0

biological target: CaBem1-D1; experiment: as above
How it was run: as §1

Binder	SPOT peptide array binding signal intensity
B1	≤ 0

biological target: CaBzz1-D1; experiment: as above
How it was run: as §1

Binder	SPOT peptide array binding signal intensity
B1	23

biological target: CaBzz1-D2; experiment: as above
How it was run: as §1

Binder	SPOT peptide array binding signal intensity
B1	0.25

biological target: CaCyk3; experiment: as above
How it was run: as §1

Binder	SPOT peptide array binding signal intensity
B1	4

biological target: CaFus1; experiment: as above
How it was run: as §1

Binder	SPOT peptide array binding signal intensity
B1	≤ 0

biological target: CaHof1; experiment: as above
How it was run: as §1

Binder	SPOT peptide array binding signal intensity
B1	1

biological target: CaHse1; experiment: as above
How it was run: as §1

Binder	SPOT peptide array binding signal intensity
B1	0.5

biological target: CaLsb1; experiment: as above
How it was run: as §1

Binder	SPOT peptide array binding signal intensity
B1	≤ 0

biological target: CaLsb4; experiment: as above
How it was run: as §1

Binder	SPOT peptide array binding signal intensity
B1	≤ 0

biological target: CaMyo5; experiment: as above
How it was run: as §1

Binder	SPOT peptide array binding signal intensity
B1	13.8

biological target: CaNbp2; experiment: as above
How it was run: as §1

Binder	SPOT peptide array binding signal intensity
B1	18

biological target: CaRvs167; experiment: as above
How it was run: as §1

Binder	SPOT peptide array binding signal intensity
B1	≤ 0

biological target: CaRvs167-3; experiment: as above
How it was run: as §1

Binder	SPOT peptide array binding signal intensity
B1	6.5

biological target: CaSho1; experiment: as above
How it was run: as §1

Binder	SPOT peptide array binding signal intensity
B1	≤ 0

biological target: CaSla1-D1-D2; experiment: as above
How it was run: as §1

Binder	SPOT peptide array binding signal intensity
B1	≤ 0

biological target: CaSla1-D3; experiment: as above
How it was run: as §1

Binder	SPOT peptide array binding signal intensity
B1	≤ 0

biological target: ScAbp1; experiment: as above
How it was run: as §1

Binder	SPOT peptide array binding signal intensity
B1	1

biological target: ScBbc1; experiment: as above
How it was run: as §1

Binder	SPOT peptide array binding signal intensity
B1	2.25

biological target: ScBem1-D1; experiment: as above
How it was run: as §1

Binder	SPOT peptide array binding signal intensity
B1	≤ 0

biological target: ScBzz1-D1; experiment: as above
How it was run: as §1

Binder	SPOT peptide array binding signal intensity
B1	≤ 0

biological target: ScBzz1-D2; experiment: as above
How it was run: as §1

Binder	SPOT peptide array binding signal intensity
B1	2

biological target: ScCyk3; experiment: as above
How it was run: as §1

Binder	SPOT peptide array binding signal intensity
B1	1

biological target: ScFus1; experiment: as above
How it was run: as §1

Binder	SPOT peptide array binding signal intensity
B1	≤ 0

biological target: ScHof1; experiment: as above
How it was run: as §1

Binder	SPOT peptide array binding signal intensity
B1	≤ 0

biological target: ScHse1; experiment: as above
How it was run: as §1

Binder	SPOT peptide array binding signal intensity
B1	≤ 0

biological target: ScLsb1; experiment: as above
How it was run: as §1

Binder	SPOT peptide array binding signal intensity
B1	0.25

biological target: ScLsb2; experiment: as above
How it was run: as §1

Binder	SPOT peptide array binding signal intensity
B1	≤ 0

biological target: ScLsb3; experiment: as above
How it was run: as §1

Binder	SPOT peptide array binding signal intensity
B1	≤ 0

biological target: ScLsb4; experiment: as above
How it was run: as §1

Binder	SPOT peptide array binding signal intensity
B1	2

biological target: ScMyo3; experiment: as above
How it was run: as §1

Binder	SPOT peptide array binding signal intensity
B1	1430

biological target: ScMyo5; experiment: as above
How it was run: as §1

Binder	SPOT peptide array binding signal intensity
B1	161

biological target: ScNbp2; experiment: as above
How it was run: as §1

Binder	SPOT peptide array binding signal intensity
B1	≤ 0

biological target: ScPex13; experiment: as above
How it was run: as §1

Binder	SPOT peptide array binding signal intensity
B1	≤ 0

biological target: ScRvs167; experiment: as above
How it was run: as §1

Binder	SPOT peptide array binding signal intensity
B1	≤ 0

biological target: ScSho1; experiment: as above
How it was run: as §1

Binder	SPOT peptide array binding signal intensity
B1	≤ 0

biological target: ScSla1-D1-D2; experiment: as above
How it was run: as §1

Binder	SPOT peptide array binding signal intensity
B1	≤ 0

biological target: ScSla1-D3; experiment: as above
How it was run: as §1

Binder	SPOT peptide array binding signal intensity
B1	2.25

biological target: SpAbp1-D1; experiment: as above
How it was run: as §1

Binder	SPOT peptide array binding signal intensity
B1	≤ 0

biological target: SpBbc1; experiment: as above
How it was run: as §1

Binder	SPOT peptide array binding signal intensity
B1	≤ 0

biological target: SpBzz1-D1; experiment: as above
How it was run: as §1

Binder	SPOT peptide array binding signal intensity
B1	125

biological target: SpBzz1-D2; experiment: as above
How it was run: as §1

Binder	SPOT peptide array binding signal intensity
B1	≤ 0

biological target: SpCyk3; experiment: as above
How it was run: as §1

Binder	SPOT peptide array binding signal intensity
B1	≤ 0

biological target: SpHof1; experiment: as above
How it was run: as §1

Binder	SPOT peptide array binding signal intensity
B1	≤ 0

biological target: SpHof1-2; experiment: as above
How it was run: as §1

Binder	SPOT peptide array binding signal intensity
B1	≤ 0

biological target: SpHof1-3; experiment: as above
How it was run: as §1

Binder	SPOT peptide array binding signal intensity
B1	≤ 0

biological target: SpHse1; experiment: as above
How it was run: as §1

Binder	SPOT peptide array binding signal intensity
B1	8.75

biological target: SpLsb1; experiment: as above
How it was run: as §1

Binder	SPOT peptide array binding signal intensity
B1	≤ 0

biological target: SpLsb4; experiment: as above
How it was run: as §1

Binder	SPOT peptide array binding signal intensity
B1	≤ 0

biological target: SpMyo1; experiment: as above
How it was run: as §1

Binder	SPOT peptide array binding signal intensity
B1	339

biological target: SpNbp2; experiment: as above
How it was run: as §1

Binder	SPOT peptide array binding signal intensity
B1	27.5

biological target: SpPex13; experiment: as above
How it was run: as §1

Binder	SPOT peptide array binding signal intensity
B1	≤ 0

biological target: SpRvs167; experiment: as above
How it was run: as §1

Binder	SPOT peptide array binding signal intensity
B1	≤ 0

biological target: SpSla1-D1-D2; experiment: as above
How it was run: as §1

Binder	SPOT peptide array binding signal intensity
B1	≤ 0

biological target: SpSla1-D3; experiment: as above
How it was run: as §1

Binder	SPOT peptide array binding signal intensity
B1	≤ 0
